Several values for one entry are separate records, joined by “and”; a condition that tells them apart may be missing. Identical values can stand only once. Activity calls are given as the source filed them.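 How the source made its calls, unless noted: active means efflux inhibition above 0.42, the validation set average plus 4 SD; inconclusive means no clear call, values can overlap the other calls; inactive means the rest.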
System: not listed separately
Assay: Nile Red efflux blockade in pump-expressing yeast – validation compound set, multiplex, phenotypic, pilot screen (AID 588506);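 further: Nile Red retained in cells so higher fluorescence means more efflux inhibition; 0 = negative control wells and 1 = enniatin B 25 µM full block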
Settings: S. cerevisiae pump-expressing triplex, Nile Red efflux flow cytometry; at 10 µM; hits give high values; the pumps come from Candida albicans

Structure (SMILES) | efflux inhibition (fraction of control)
NS(=O)(=O)c1cc2c(cc1Cl)NC(C1C[C@H]3C=C[C@@H]1C3)NS2(=O)=O (stereo partly drawn) | 0.03 (inactive)
CC(=O)NC1C(OCc2ccccc2)OC(COC(C)=O)C(OC(C)=O)C1OC(C)=O (stereo not drawn) | 0.12 (inactive)
O=CNC1CCCc2c1[nH]c1ccc(Cl)cc21 (stereo not drawn) | -0.04 (inactive)
O=C(O)CP(=O)(O)O | 0.03 (inactive)
Cc1cccc(Nc2ccccc2C(=O)O)c1C | 0.08 (inactive)
CC1(C)CC(NCc2ccccc2)CCO1 (stereo not drawn) | 0.04 (inactive)
Cc1ccccc1C(=O)NCC(=O)O | 0.31 (inactive)
CCOc1cc2c3c(c1)C(C)=CC(C)(C)N3C(=O)C2=O | -0.13 (inactive)
O=C(N1CCCC1)C12CC3CC(C1)CC(C(=O)N1CCCC1)(C3)C2 | 0.15 (inactive)
O=C(NC(Nc1ccccn1)C(Cl)(Cl)Cl)c1ccccc1 (stereo not drawn) | 0.25 (inactive)
COc1cc(NC(=S)NC(=O)c2cccs2)ccc1NC(=O)C(C)C | 0.05 (inactive)
COc1ccc(CCN(C)CCCC(C#N)(c2cc(OC)c(OC)c(OC)c2)C(C)C)cc1OC (stereo not drawn) | -0.01 (inactive)
O=C1C(Cc2c[nH]c3ccccc23)NC(=S)N1Cc1ccccc1 (stereo not drawn) | 0 (inactive)
CC(C)(C)C(=O)NC(=S)NNC(=O)c1ccncc1 | -0.04 (inactive)
CCOC(=O)N1CCN(Cc2nc(Cc3cccc(F)c3)no2)CC1 | 0.02 (inactive)
C[C@@H]1C[C@H](Nc2ccccc2)c2ccccc2N1C(=O)c1cccnc1 | 0.05 (inactive)
OC(CCN1CCCC1)(c1ccccc1)C1CCCCC1 (stereo not drawn) | 0.12 (inactive)
Cc1cc(Cl)cc2c1NC(=O)[C@]21[C@@H]2C(=O)N(Cc3ccccc3)C(=O)[C@@H]2[C@@H]2CCCN21 | 0.08 (inactive)
O=C(/C=C/c1ccco1)Nc1ccccc1C(=O)O | -0.3 (inactive)
CC(C)c1ccc(/C=C/C(=O)O)cc1 | -0.35 (inactive)

Structure (SMILES) | efflux inhibition (fraction of control)
CCN(CC)CC(=O)Nc1c(C)cccc1C | 0.05 (inactive) and -0.1 (inactive)
CC1=C(C)C(=O)C(CCCCC#CCCCC#CCO)=C(C)C1=O | -0.13 (inactive)
COc1cc(C=NCC2OCCc3ccccc32)cc(OC)c1 (stereo not drawn) | -0.46 (inactive)
CN(C)CCCN1c2ccccc2CCc2ccccc21 | -0.2 (inactive)
COc1ccc2nc(S(=O)Cc3ncc(C)c(OC)c3C)[nH]c2c1 (stereo not drawn) | -0.16 (inactive)
COc1ccc(CNCCC2(C(C)C)CCOC(C)(C)C2)cc1 (stereo not drawn) | -0.1 (inactive)
COc1cccc(CN2C(=O)N(C(C)C)C(N(O)C(=O)NC(C)C)C2(C)C)c1OC (stereo not drawn) | -0.04 (inactive)
Cc1ccc(S(=O)(=O)N[C@@H](Cc2ccccc2)C(=O)CCl)cc1 | 0.04 (inactive)
COCCN(CCOC)Cc1c(C)[nH]c2c(C)c(C)ccc2c1=O | -0.29 (inactive)
CCOC(=O)C(NC(=O)CCC(=O)Nc1ccc(S(N)(=O)=O)cc1)C(O)c1ccccc1 (stereo not drawn) | 0 (inactive)
Cc1ccccc1N1C(N)=NC(N)=NC1(C)C | -0.28 (inactive)
CC1Cc2ccccc2N1NC(=O)c1ccc(Cl)c(S(N)(=O)=O)c1 (stereo not drawn) | 0.04 (inactive)
CC1=C(/C=C/C(C)=C/C=C/C(C)=C/C(=O)O)C(C)(C)CCC1 | 0.04 (inactive)
N/C(=N\OC(=O)/C=C/c1ccccc1)c1ccc(Br)cc1 | -0.01 (inactive)
CCOc1ccc(C(=O)C(C)=O)c(OCC)c1 | -0.02 (inactive)
COc1ccc(C=O)c(OC)c1 | 0.08 (inactive)
CC1=NN(c2ccccc2)C(=O)C1 | -0.1 (inactive)
COCC1CCCN(Cc2cn[nH]c2-c2cc3ccccc3o2)C1 (stereo not drawn) | 0.05 (inactive)
CC1(C)CC(=O)C(C2=NC(C)(C)Cc3ccccc32)=C(O)C1 | 0.14 (inactive)

Target: ATP-binding cassette sub-family B member 6 (Homo sapiens) (UniProt Q9NP58)
Assay: blockers of ABCB6-driven porphyrin uptake – K562-ABCB6 cells, flow cytometry, validation set, pilot screen (AID 588550;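 active means inhibition above the screen-wide mean plus 3 SD, about 51%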;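 further: 0% = DMSO wells and 100% = benzethonium chloride 70 µM positive control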)
Settings: K562-ABCB6 porphyrin accumulation, 1 h, at 10 µM, hits give high values

ATP-binding cassette sub-family B member 6 (Homo sapiens), sequence (Q9NP58 whole entry, looked up): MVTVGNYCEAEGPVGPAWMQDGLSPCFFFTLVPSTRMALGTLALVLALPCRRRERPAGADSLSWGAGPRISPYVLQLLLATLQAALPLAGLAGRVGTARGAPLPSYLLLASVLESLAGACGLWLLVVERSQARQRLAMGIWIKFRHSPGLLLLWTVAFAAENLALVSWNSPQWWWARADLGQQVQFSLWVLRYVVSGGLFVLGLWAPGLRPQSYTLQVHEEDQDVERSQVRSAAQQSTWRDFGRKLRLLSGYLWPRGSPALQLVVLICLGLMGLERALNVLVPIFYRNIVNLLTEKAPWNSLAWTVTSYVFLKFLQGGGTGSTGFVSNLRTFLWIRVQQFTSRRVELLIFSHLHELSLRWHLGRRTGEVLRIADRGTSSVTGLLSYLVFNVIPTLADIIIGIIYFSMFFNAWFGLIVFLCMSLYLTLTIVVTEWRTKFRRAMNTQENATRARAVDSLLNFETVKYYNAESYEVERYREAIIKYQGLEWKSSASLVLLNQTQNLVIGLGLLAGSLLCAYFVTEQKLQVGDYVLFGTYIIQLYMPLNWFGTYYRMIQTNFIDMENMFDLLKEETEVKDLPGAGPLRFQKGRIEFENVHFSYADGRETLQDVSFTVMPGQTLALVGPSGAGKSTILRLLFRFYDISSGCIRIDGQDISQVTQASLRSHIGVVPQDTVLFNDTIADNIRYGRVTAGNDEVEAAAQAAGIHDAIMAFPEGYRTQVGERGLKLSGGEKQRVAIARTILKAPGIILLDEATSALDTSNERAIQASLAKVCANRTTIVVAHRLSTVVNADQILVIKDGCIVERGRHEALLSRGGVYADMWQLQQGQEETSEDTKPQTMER

Structure (SMILES) | inhibition
NS(=O)(=O)c1cc2c(cc1Cl)NC(C1C[C@H]3C=C[C@@H]1C3)NS2(=O)=O (stereo partly drawn) | 10% (inactive)
CC(=O)NC1C(OCc2ccccc2)OC(COC(C)=O)C(OC(C)=O)C1OC(C)=O (stereo not drawn) | 2% (inactive)
O=CNC1CCCc2c1[nH]c1ccc(Cl)cc21 (stereo not drawn) | -3% (inactive)
O=C(O)CP(=O)(O)O | 16% (inactive)
Cc1cccc(Nc2ccccc2C(=O)O)c1C | 5% (inactive)
CC1(C)CC(NCc2ccccc2)CCO1 (stereo not drawn) | 4% (inactive)
Cc1ccccc1C(=O)NCC(=O)O | -7% (inactive)
CCOc1cc2c3c(c1)C(C)=CC(C)(C)N3C(=O)C2=O | 4% (inactive)
O=C(N1CCCC1)C12CC3CC(C1)CC(C(=O)N1CCCC1)(C3)C2 | 3% (inactive)
O=C(NC(Nc1ccccn1)C(Cl)(Cl)Cl)c1ccccc1 (stereo not drawn) | -8% (inactive)
COc1cc(NC(=S)NC(=O)c2cccs2)ccc1NC(=O)C(C)C | 9% (inactive)
COc1ccc(CCN(C)CCCC(C#N)(c2cc(OC)c(OC)c(OC)c2)C(C)C)cc1OC (stereo not drawn) | 9% (inactive)
O=C1C(Cc2c[nH]c3ccccc23)NC(=S)N1Cc1ccccc1 (stereo not drawn) | 8% (inactive)
CC(C)(C)C(=O)NC(=S)NNC(=O)c1ccncc1 | -5% (inactive)
CCOC(=O)N1CCN(Cc2nc(Cc3cccc(F)c3)no2)CC1 | 13% (inactive)
C[C@@H]1C[C@H](Nc2ccccc2)c2ccccc2N1C(=O)c1cccnc1 | 0% (inactive)
OC(CCN1CCCC1)(c1ccccc1)C1CCCCC1 (stereo not drawn) | 109% (active)
Cc1cc(Cl)cc2c1NC(=O)[C@]21[C@@H]2C(=O)N(Cc3ccccc3)C(=O)[C@@H]2[C@@H]2CCCN21 | -22% (inactive)
O=C(/C=C/c1ccco1)Nc1ccccc1C(=O)O | -11% (inactive)
CC(C)c1ccc(/C=C/C(=O)O)cc1 | 4% (inactive)

Structure (SMILES) | inhibition
CCN(CC)CC(=O)Nc1c(C)cccc1C | 10% (inactive) and 7% (inactive)
CC1=C(C)C(=O)C(CCCCC#CCCCC#CCO)=C(C)C1=O | -1% (inactive)
COc1cc(C=NCC2OCCc3ccccc32)cc(OC)c1 (stereo not drawn) | -47% (inactive)
CN(C)CCCN1c2ccccc2CCc2ccccc21 | 3% (inactive)
COc1ccc2nc(S(=O)Cc3ncc(C)c(OC)c3C)[nH]c2c1 (stereo not drawn) | -7% (inactive)
COc1ccc(CNCCC2(C(C)C)CCOC(C)(C)C2)cc1 (stereo not drawn) | -1% (inactive)
COc1cccc(CN2C(=O)N(C(C)C)C(N(O)C(=O)NC(C)C)C2(C)C)c1OC (stereo not drawn) | 26% (inactive)
Cc1ccc(S(=O)(=O)N[C@@H](Cc2ccccc2)C(=O)CCl)cc1 | 9% (inactive)
COCCN(CCOC)Cc1c(C)[nH]c2c(C)c(C)ccc2c1=O | -9% (inactive)
CCOC(=O)C(NC(=O)CCC(=O)Nc1ccc(S(N)(=O)=O)cc1)C(O)c1ccccc1 (stereo not drawn) | 7% (inactive)
Cc1ccccc1N1C(N)=NC(N)=NC1(C)C | 20% (inactive)
CC1Cc2ccccc2N1NC(=O)c1ccc(Cl)c(S(N)(=O)=O)c1 (stereo not drawn) | 7% (inactive)
CC1=C(/C=C/C(C)=C/C=C/C(C)=C/C(=O)O)C(C)(C)CCC1 | -2% (inactive)
N/C(=N\OC(=O)/C=C/c1ccccc1)c1ccc(Br)cc1 | 13% (inactive)
CCOc1ccc(C(=O)C(C)=O)c(OCC)c1 | 19% (inactive)
COc1ccc(C=O)c(OC)c1 | -6% (inactive)
CC1=NN(c2ccccc2)C(=O)C1 | -1% (inactive)
COCC1CCCN(Cc2cn[nH]c2-c2cc3ccccc3o2)C1 (stereo not drawn) | 7% (inactive)
CC1(C)CC(=O)C(C2=NC(C)(C)Cc3ccccc32)=C(O)C1 | 13% (inactive)
